Conditions in all cases: treatment time: 24 h
The test system of one assay is A549-ACTB-RAB5A. As to the kind of experiment: phenotypically active (imaging signature differs from DMSO and reproducible) at any of 0.3-9 uM (binary (1 = active, 0 = inactive)); higher = active. A digest of the protocol: (§1)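 After 24 h at 0.3, 1, 3 or 9 µM, with four wells per treatment, fifteen gene-edited A549, HepG2 and WPMY1 reporter lines carrying BFP, GFP and RFP/FusionRed were imaged live. Each well's live-cell features were expressed relative to solvent control wells. Deviation required ≥3 of 4 wells past the 95th percentile of control Euclidean distances, and reproducibility a median replicate Pearson correlation over the 95th percentile of non-replicates. Phenotypic activity rested on both.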

A further assay relates to A549-CANX-COX4. The description is as above. A digest of the protocol:
as §1

In assay [1] the test system is A549-GM130-SQSTM1. The description is as above. Summed up:
as §1

The test system of another assay is A549-TP53BP1-CLTA. The description is as above. A digest of the protocol: as §1
For the next assay, the system named is A549-TUBA1B-RELA. Described as above. Summed up:
as §1

The test system of assay [2] is HepG2-ACTB-RAB5A. The assay is described as above. Summed up:
as §1

The subject of a further assay is HepG2-CANX-COX4. Described as above. A digest of the protocol:
as §1

Assay [3] deals with HepG2-GM130-SQSTM1. Described as above. A digest of the protocol: as §1
The subject of the next assay is HepG2-TP53BP1-CLTA. Described as above. A digest of the protocol:
as §1

The next assay has as its system HepG2-TUBA1B-RELA. The description is as above. A digest of the protocol:
as §1

In the next assay the test system is WPMY1-ACTB-RAB5A. The description is as above. A digest of the protocol:
as §1

In another assay the test system is WPMY1-CANX-COX4. The assay is described as above. Summed up:
as §1

Assay [4] has as its system WPMY1-GM130-SQSTM1. Described as above. Summed up: as §1
The next assay has as its system WPMY1-TP53BP1-CLTA. The assay is described as above. A digest of the protocol:
as §1

A further assay has as its system WPMY1-TUBA1B-RELA. The description is as above. Summed up: as §1
In assay [5] the test system is WPMY1-GM130-SQSTM1. Description: lowest phenotypically active concentration; higher = less potent. A digest of the protocol:
as §1

For assay [6], the system named is HepG2-ACTB-RAB5A. The assay is described as above. A digest of the protocol: as §1
Assay [7] has as its system HepG2-GM130-SQSTM1. Described as above. Summed up:
as §1

The subject of assay [8] is A549-GM130-SQSTM1. Described as above. A digest of the protocol: as §1

The structures appear in SMILES notation.

As to `CC1=C(/C=C/C(C)=C/C=C/C(C)=C/C(=O)O)C(C)(C)CCC1` [isotretinoin], the phenotypically active in the assay on A549-ACTB-RAB5A, with A549-CANX-COX4, in the assay on A549-GM130-SQSTM1 [1], in the assay on A549-TP53BP1-CLTA, in the assay with A549-TUBA1B-RELA and in the assay on HepG2-ACTB-RAB5A [2] was 0 (inactive) throughout. The phenotypically active in the assay with HepG2-CANX-COX4 is 1 (active); in the assay on HepG2-GM130-SQSTM1 [3], 0 (inactive); in the assay with HepG2-TP53BP1-CLTA, 0 (inactive); in the assay on HepG2-TUBA1B-RELA it was 0 (inactive); in the assay on WPMY1-ACTB-RAB5A, 0 (inactive); with WPMY1-CANX-COX4, 0 (inactive). The phenotypically active in the assay on WPMY1-GM130-SQSTM1 [4] was 0 (inactive); in the assay on WPMY1-TP53BP1-CLTA, 1 (active); in the assay with WPMY1-TUBA1B-RELA it was 0 (inactive).
With `C[C@H](NC(=O)c1sccc1OCc1ccc(Cl)cc1)c1ccccc1`, the “lowest phenotypically active concentration” value in the assay on WPMY1-GM130-SQSTM1 [5] worked out at 3 µM. Also, the phenotypically active in the assay on A549-ACTB-RAB5A was 0 (inactive); in the assay on A549-CANX-COX4, 0 (inactive); in the assay on A549-GM130-SQSTM1 [1] it was 0 (inactive); in the assay on A549-TP53BP1-CLTA, 1 (active); in the assay on A549-TUBA1B-RELA, 0 (inactive); with HepG2-ACTB-RAB5A [2] it was 0 (inactive). Besides, the phenotypically active with HepG2-CANX-COX4 was 0 (inactive); in the assay on HepG2-GM130-SQSTM1 [3] it was 0 (inactive); in the assay with HepG2-TP53BP1-CLTA, 0 (inactive); in the assay on HepG2-TUBA1B-RELA it was 0 (inactive); in the assay on WPMY1-ACTB-RAB5A it was 1 (active); with WPMY1-CANX-COX4, 0 (inactive). The values for the phenotypically active with WPMY1-GM130-SQSTM1 [4], with WPMY1-TP53BP1-CLTA and in the assay on WPMY1-TUBA1B-RELA were 1 (active), 1 (active) and 0 (inactive), respectively.
In the case of `CC(C)(C)c1ccc(C(=O)Nc2cn3cc(-n4ccnc4)ccc3n2)cc1`, in the assay with HepG2-ACTB-RAB5A [6], the “lowest phenotypically active concentration” value stood at 3 µM. Besides, the phenotypically active is 0 (inactive) with A549-ACTB-RAB5A; 0 (inactive) with A549-CANX-COX4; 0 (inactive) with A549-GM130-SQSTM1 [1]; 0 (inactive) in the assay on A549-TP53BP1-CLTA; 0 (inactive) with A549-TUBA1B-RELA; 1 (active) with HepG2-ACTB-RAB5A [2]. Also, the phenotypically active with HepG2-CANX-COX4, in the assay on HepG2-GM130-SQSTM1 [3], in the assay with HepG2-TP53BP1-CLTA, in the assay on HepG2-TUBA1B-RELA, in the assay with WPMY1-ACTB-RAB5A and with WPMY1-CANX-COX4 was 0 (inactive) in each case. The phenotypically active in the assay on WPMY1-GM130-SQSTM1 [4], in the assay on WPMY1-TP53BP1-CLTA and in the assay with WPMY1-TUBA1B-RELA was 0 (inactive) in each case.
In the case of `C[C@H](NC(=O)[C@@H](O)c1cc(F)cc(F)c1)C(=O)N[C@@H]1C(=O)N(C)c2ccccc2-c2ccccc21`, the “lowest phenotypically active concentration” value with WPMY1-GM130-SQSTM1 [5] was 3 µM. Besides, the phenotypically active in the assay with A549-ACTB-RAB5A, in the assay on A549-CANX-COX4, in the assay with A549-GM130-SQSTM1 [1], in the assay with A549-TP53BP1-CLTA, with A549-TUBA1B-RELA and in the assay on HepG2-ACTB-RAB5A [2] was 0 (inactive) in each case. For the same compound, the phenotypically active was 1 (active) in the assay with HepG2-CANX-COX4; 0 (inactive) with HepG2-GM130-SQSTM1 [3]; 0 (inactive) in the assay on HepG2-TP53BP1-CLTA; 0 (inactive) in the assay on HepG2-TUBA1B-RELA; 1 (active) in the assay on WPMY1-ACTB-RAB5A; 1 (active) in the assay with WPMY1-CANX-COX4. The phenotypically active in the assay with WPMY1-GM130-SQSTM1 [4] was 1 (active); in the assay with WPMY1-TP53BP1-CLTA it was 0 (inactive); in the assay with WPMY1-TUBA1B-RELA, 0 (inactive).
For `CC(C)N(CCCNC(=O)Nc1ccc(C(C)(C)C)cc1)C[C@H]1O[C@@H](n2cc(Br)c3c(N)ncnc32)[C@H](O)[C@@H]1O`, the “lowest phenotypically active concentration” value with HepG2-ACTB-RAB5A [6] was 3 µM; in the assay with HepG2-GM130-SQSTM1 [7], 3 µM; in the assay on WPMY1-GM130-SQSTM1 [5], 9 µM. The phenotypically active in the assay on A549-ACTB-RAB5A was 0 (inactive); in the assay on A549-CANX-COX4 it was 0 (inactive); in the assay on A549-GM130-SQSTM1 [1] it was 0 (inactive); in the assay with A549-TP53BP1-CLTA it was 1 (active); in the assay with A549-TUBA1B-RELA, 0 (inactive); in the assay on HepG2-ACTB-RAB5A [2], 1 (active). The phenotypically active in the assay on HepG2-CANX-COX4, with HepG2-GM130-SQSTM1 [3], in the assay with HepG2-TP53BP1-CLTA, in the assay on HepG2-TUBA1B-RELA, with WPMY1-ACTB-RAB5A and with WPMY1-CANX-COX4 was 1 (active) in each case. For the same compound, the phenotypically active in the assay with WPMY1-GM130-SQSTM1 [4], with WPMY1-TP53BP1-CLTA and with WPMY1-TUBA1B-RELA was 1 (active) throughout.
Turning to `O=c1cc(N2CCOCC2)oc2c1ccc1ccccc12`, the “lowest phenotypically active concentration” value in the assay with A549-GM130-SQSTM1 [8] was determined as 3 µM. Besides, the phenotypically active in the assay with A549-ACTB-RAB5A was 0 (inactive); in the assay with A549-CANX-COX4 it was 0 (inactive); in the assay on A549-GM130-SQSTM1 [1], 1 (active); with A549-TP53BP1-CLTA, 0 (inactive); in the assay on A549-TUBA1B-RELA it was 0 (inactive); in the assay on HepG2-ACTB-RAB5A [2], 0 (inactive). Further, the phenotypically active with HepG2-CANX-COX4, with HepG2-GM130-SQSTM1 [3], with HepG2-TP53BP1-CLTA, in the assay on HepG2-TUBA1B-RELA, in the assay on WPMY1-ACTB-RAB5A and in the assay with WPMY1-CANX-COX4 was 0 (inactive) in each case. For the same compound, the phenotypically active is 0 (inactive) in the assay on WPMY1-GM130-SQSTM1 [4], 0 (inactive) in the assay with WPMY1-TP53BP1-CLTA and 1 (active) with WPMY1-TUBA1B-RELA.

The record behind these values is the supplement of paper PMC7411054.
